Experimental data reported in PubChem BioAssay (NCI).
About 79,000 compounds went through this panel and 15% of them were active in at least one assay; those are over-represented in the sample as a whole. Unmarked numbers belong to inactive results. Calls of active or inactive are those of the source. No stated cut-off is given here; in the data, active means growth inhibition above about 70%; inactive means the rest.

Tests used:
[1] = NCI Yeast Anticancer Drug Screen. Data for the rad50 strain (AID 155);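 further: 0% = growth of vehicle-only cultures of the same strain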; conditions: S. cerevisiae rad50 strain growth inhibition, stronger effect = higher value
Outline: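 Genetically altered yeast (DNA repair pathway); compound treatment; growth inhibition vs vehicle ctrl.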

[2] = NCI Yeast Anticancer Drug Screen. Data for the mec2-1 strain (AID 157); conditions: S. cerevisiae mec2-1 strain, stronger effect = higher value
Outline: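 Cells of the genetically defined mec2-1 yeast strain are incubated with test compound. Inhibition of growth is calculated against vehicle-treated controls.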

[3] = NCI Yeast Anticancer Drug Screen. Data for the sgs1 mgt1 strain (AID 161);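 further: 0% = growth of cultures given vehicle only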; conditions: S. cerevisiae sgs1 mgt1 strain, stronger effect = higher value
Outline: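 Test agents were incubated with a DNA-repair-mutant yeast strain. Growth was then read and compared against vehicle-treated controls.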

[4] = NCI Yeast Anticancer Drug Screen. Data for the bub3 strain (AID 167); conditions: S. cerevisiae bub3 mutant strain, stronger effect = higher value
Outline: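 Yeast carrying a defined mutation is treated with each compound, and growth is compared with that of vehicle-exposed cells to give inhibition.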

[5] = NCI Yeast Anticancer Drug Screen. Data for the mlh1 rad18 strain (AID 175); conditions: S. cerevisiae mlh1 rad18 strain growth inhibition, stronger effect = higher value
Outline: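 Compound-treated yeast growth, normalised to vehicle controls. Strain bears defined DNA repair mutations.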

[6] = NCI Yeast Anticancer Drug Screen. Data for the cln2 rad14 strain (AID 165);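 further: 0% = growth equal to vehicle treated cultures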; conditions: S. cerevisiae cln2 rad14 strain, stronger effect = higher value
Outline: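 The screen exposed genetically defined yeast (cln2 rad14) to test compounds and scored growth inhibition relative to vehicle-treated controls.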

[7] = at 5.0 µM (retest, dose inferred, filed as 0.5)
[8] = at 50.0 µM (retest, dose inferred, filed as 5.0)

Structure (SMILES)	growth inhibition [1, 7]	growth inhibition [1, 8]	growth inhibition ([1]; at 50.0 µM)	growth inhibition [2, 7]	growth inhibition [2, 8]	growth inhibition ([2]; at 50.0 µM)	growth inhibition [3, 7]	growth inhibition [3, 8]	growth inhibition ([3]; at 50.0 µM)	growth inhibition [4, 7]	growth inhibition [4, 8]	growth inhibition ([4]; at 50.0 µM)	growth inhibition [5, 7]	growth inhibition [5, 8]	growth inhibition ([5]; at 50.0 µM)	growth inhibition [6, 7]	growth inhibition [6, 8]	growth inhibition ([6]; at 50.0 µM)
Cc1cc(C(=O)c2ccc(Cl)cc2)ccc1O	0%	4%	72.4% (active)	-4%	-2%	57.5%	0%	4%	85.9% (active)	-3%	0%	24.8%	-1%	-2%	70.5% (active)			
CC1(c2ccc(O)cc2)CCC(C(C)(C)c2ccc(O)cc2)CC1 (stereo not drawn)	41%	99% (active)	90.5% (active)	46%	100% (active)	91.9% (active)	80% (active)	97% (active)		89% (active)	96% (active)		44%	100% (active)	91.1% (active)	60%	97% (active)	
OC(CSc1ccccc1)CN1CCN(c2ccc(Cl)cc2)CC1 (stereo not drawn)	8%	73% (active)	84.2% (active)	5%	43%	25.5%	6%	90% (active)	79% (active)	7%	76% (active)	80.8% (active)	4%	73% (active)	59.5%			
CCC[CH2][Sn]([CH2]CCC)([CH2]CCC)[O]C(=O)C(OC(C)=O)c1ccccc1 (stereo not drawn)	99% (active)	99% (active)	91.5% (active)	99% (active)	99% (active)	92.2% (active)	99% (active)	99% (active)	91.5% (active)	99% (active)	99% (active)	90.2% (active)	100% (active)	100% (active)	91% (active)			
O=C(C[P+](c1ccccc1)(c1ccccc1)c1ccccc1)c1ccccc1	0%	10%	11.8%	9%	14%	23.4%	-7%	11%	22.1%				5%	-46%	34.6%	18%	12%	8%
Cc1ccccc1N=C(N)Nc1ccccc1C (tested in a mixture with another compound)	0%	15%	12.9%	-2%	7%	27.8%	-1%	5%	30.6%				-2%	13%	28.6%	-2%	-16%	-62.5%
Oc1ccc2ccccc2c1N=Nc1nccs1	27%	69%	82.8% (active)	51%	92% (active)	91.1% (active)	98% (active)	90% (active)		96% (active)	85% (active)		36%	77% (active)	77.8% (active)	74% (active)	86% (active)	
Nc1c(N)c(Cl)c(Cl)c(Cl)c1Cl	38%	84% (active)	87% (active)	58%	91% (active)	91.6% (active)	20%	96% (active)		32%	98% (active)		33%	83% (active)	87.3% (active)	43%	97% (active)	
O=C(c1ccccc1)N(CCCl)C(=O)N(CCCl)C(=O)c1ccccc1	47%	56%	78% (active)	68%	52%	48.9%	-7%	68%		23%	64%		31%	36%	68%	45%	56%	
C=CCO/N=C/c1cc(NC(=S)c2ccoc2C)ccc1Cl	13%	86% (active)	83.9% (active)	6%	86% (active)	85.5% (active)	1%	85% (active)	83.2% (active)	-4%	90% (active)	80.4% (active)	4%	91% (active)	76.7% (active)	-11%	80% (active)	84.3% (active)
COc1ccc2c(c1)c(CC(=O)O)c(C)n2C(=O)c1ccc(Cl)cc1	-1%	37%	82.2% (active)	1%	57%	48.2%	2%	54%	88.7% (active)				-1%	39%	72% (active)	1%	32%	80.7% (active)
